# In PubChem BioAssay AID2284173 (EPA ToxCast):
# Calls of active or inactive are those of the source. Rule for the calls: active = hit-call score of the fitted dose curve at least 0.9, where 1 is the maximum; inactive = score below 0.9.
# Test system: rat KATP Antagonism, gene 24521
# Test: ERF_FR_IC_rKCNJ1: Eurofins (ERF) Potassium Ion Channel Mass Spectrometry Ligand Binding LeadHunter Assay for rat KATP Antagonism
# Protocol: ERF_FR_IC_rKCNJ1 is a biochemical, single-readout assay that uses extracted gene-proteins in a cell-free assay. Measurements were taken 1 hour after chemical dosing in a 96-well plate. See KATP Rat Potassium Ion Channel Binding (Antagonist Radioligand) Assay, Cerep.ERF_FR_IC_rKCNJ1 is an assay component calculated from the ERF_FR_IC_rKCNJ1 assay. It is designed to measure radioligand binding using a type of binding reporter as detected by scintillation counting with radiometry technology.Data from the assay component ERF_FR_IC_rKCNJ1 was analyzed at the assay endpoint, ERF_FR_IC_rKCNJ1, in the positive analysis fitting direction relative to DMSO as the negative control and baseline of activity. Using a type of binding reporter, loss-of-signal activity can be used to understand changes in binding as they relate to gene KCNJ1. To generalize the intended target to other relatable targets, this assay endpoint is annotated to the ion channel intended target family, where the subfamily is voltage gated (Potassium).
# Rat cells are incubated for 60 minutes at room temprature with Glibenclamide (0.07 nM) as ligand and Glibenclamide-d3 (30nM) as control inhibitor. Test Sample Requirements: Minimum for 1) Screen: 60 ul of 10 mM stock -OR- 1 mg (pre-weighed) for 10 uM final testing. 2) Dose Response: 90 ul of 10 mM stock -OR- 1 mg (pre-weighed) for a top concentration at 10 uM.
row,SMILES,AC50
1,O=C(/C=C/c1ccc(O)cc1)CC(=O)/C=C/c1ccc(O)cc1,880 nM (active)
